# Measured values published in PubChem BioAssay (EPA / NIEHS).
# Records with an inconclusive call do not appear. Active and inactive are the calls of the source. Rule for the calls: active = hit-call score of the fitted dose curve at least 0.9, where 1 is the maximum; inconclusive = response in the unintended direction; inactive = score below 0.9.
# Legend:
# [1] = TOX21_p53_BLA_p5_viability: Viability Assessment in the Tox21 HCT-116 p53 Agonism Beta-lactamase Assay, Phase 5 (AID 2283600)
# Method in brief: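 Seeded cells (4000/well) settle 5 h before compound addition. Plates then incubate 16 h at 37C, receive FRET substrate for 2 h, and finally CellTiter-Glo, with luminescence measured after a 30 min room-temperature incubation.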
# [2] = molecular target: Cellular tumor antigen p53 (Homo sapiens) (UniProt P04637); experiment: TOX21_p53_BLA_p4_ratio: Tox21 HCT-116 p53 Agonism Beta-lactamase Assay, Ratio, Phase 4 (AID 2283601)
# Method in brief: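 HCT-116 p53 beta-lactamase reporter cells (4000/well) preincubated 5 h, then compound (217-fold dilution of DMSO stock) for 16 h at 37C. CCF4-AM substrate added 2 h at room temperature; 460/530 nm emission ratio fitted upward versus DMSO.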
# [3] = molecular target: Luciferin 4-monooxygenase (Photinus pyralis) (UniProt P08659); experiment: CCTE_Simmons_QuantiLum_inhib_2: CCTE's Firefly Luciferase Inhibition Assay, Simmons Lab (AID 2283767)
# Method in brief: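 Counter-screen for nonspecific enzyme inhibition: purified firefly luciferase incubated 30 min at 37C with chemicals up to 87.5 uM final, then luminescence measured after luciferin/dATP injection; activity fitted against DMSO baseline.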
# [4] = CCTE_Simmons_CellTiterGLO_HEK293T: Viability Assessment in CCTE's Assays for Thyroperoxidase (TPO) Inhibition, Simmons Lab (AID 2283665)
# Method in brief: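 Cytotoxicity counter-screen: human HEK293T cells in low-serum (1% FBS) medium receive test chemical, 5 nM to 87.5 uM final, for 24 h; ATP is quantified by luciferase luminescence.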
# Sequence of Cellular tumor antigen p53 (Homo sapiens) (P04637 whole entry, looked up): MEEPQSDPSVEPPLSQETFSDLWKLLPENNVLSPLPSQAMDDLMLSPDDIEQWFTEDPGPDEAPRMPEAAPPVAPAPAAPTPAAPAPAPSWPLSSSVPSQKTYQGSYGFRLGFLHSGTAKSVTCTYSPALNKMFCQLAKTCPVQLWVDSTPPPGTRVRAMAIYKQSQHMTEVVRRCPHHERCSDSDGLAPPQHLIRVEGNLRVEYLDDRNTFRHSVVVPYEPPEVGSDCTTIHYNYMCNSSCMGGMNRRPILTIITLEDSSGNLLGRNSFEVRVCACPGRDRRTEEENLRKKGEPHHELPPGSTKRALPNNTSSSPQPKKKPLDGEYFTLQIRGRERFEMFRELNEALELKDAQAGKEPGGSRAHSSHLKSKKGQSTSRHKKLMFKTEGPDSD
# Sequence of Luciferin 4-monooxygenase (Photinus pyralis) (P08659 whole entry, looked up): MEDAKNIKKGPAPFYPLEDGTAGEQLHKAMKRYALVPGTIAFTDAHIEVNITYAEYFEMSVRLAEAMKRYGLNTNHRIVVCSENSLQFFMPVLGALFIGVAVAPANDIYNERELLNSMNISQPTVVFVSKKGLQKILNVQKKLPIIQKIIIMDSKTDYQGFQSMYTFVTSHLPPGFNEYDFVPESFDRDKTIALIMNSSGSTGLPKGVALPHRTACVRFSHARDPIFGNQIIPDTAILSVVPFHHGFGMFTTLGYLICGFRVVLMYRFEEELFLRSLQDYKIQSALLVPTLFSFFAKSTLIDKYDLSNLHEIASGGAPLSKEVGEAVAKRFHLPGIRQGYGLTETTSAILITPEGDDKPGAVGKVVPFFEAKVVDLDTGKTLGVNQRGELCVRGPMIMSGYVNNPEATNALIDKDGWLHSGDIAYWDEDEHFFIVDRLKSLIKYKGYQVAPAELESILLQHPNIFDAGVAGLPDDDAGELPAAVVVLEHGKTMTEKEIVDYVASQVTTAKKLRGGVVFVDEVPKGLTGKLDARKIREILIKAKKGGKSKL
smiles,measurement,setting,value
CCCCOCCOC(=O)CCCCCCCCC(=O)OCCOCCCC,outcome,[1],inactive
same,outcome,[2],inactive
O=c1[nH]c2ccccc2s1,outcome,[3],inactive
CCN1CCCC1CNC(=O)c1cc(S(=O)(=O)CC)c(N)cc1OC (stereo unspecified),outcome,[2],inactive
CCOC(=O)c1cccc(O)c1,outcome,[4],inactive
same,outcome,[3],inactive
